# From article PMC4336329 (PLoS ONE, 2015)
# In all, about 310,000 compounds went through this assay and about 14,000 (4.5%) showed an effect of 50% or more. Effects have a minus sign here. For the sample, strong results were picked, then their nearest neighbours and some compounds at random.
# Target: human ether-à-go-go-related gene (hERG) potassium channel (human, UniProt Q12809)
# Assay: primary screen, population patch clamp on CHO cells stably expressing hERG; higher = less effect of the substance
# 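Further: peak tail current of the secondary pulse compared with the same well before compound.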
# Sequence of human ether-à-go-go-related gene (hERG) potassium channel (Q12809 whole entry, looked up): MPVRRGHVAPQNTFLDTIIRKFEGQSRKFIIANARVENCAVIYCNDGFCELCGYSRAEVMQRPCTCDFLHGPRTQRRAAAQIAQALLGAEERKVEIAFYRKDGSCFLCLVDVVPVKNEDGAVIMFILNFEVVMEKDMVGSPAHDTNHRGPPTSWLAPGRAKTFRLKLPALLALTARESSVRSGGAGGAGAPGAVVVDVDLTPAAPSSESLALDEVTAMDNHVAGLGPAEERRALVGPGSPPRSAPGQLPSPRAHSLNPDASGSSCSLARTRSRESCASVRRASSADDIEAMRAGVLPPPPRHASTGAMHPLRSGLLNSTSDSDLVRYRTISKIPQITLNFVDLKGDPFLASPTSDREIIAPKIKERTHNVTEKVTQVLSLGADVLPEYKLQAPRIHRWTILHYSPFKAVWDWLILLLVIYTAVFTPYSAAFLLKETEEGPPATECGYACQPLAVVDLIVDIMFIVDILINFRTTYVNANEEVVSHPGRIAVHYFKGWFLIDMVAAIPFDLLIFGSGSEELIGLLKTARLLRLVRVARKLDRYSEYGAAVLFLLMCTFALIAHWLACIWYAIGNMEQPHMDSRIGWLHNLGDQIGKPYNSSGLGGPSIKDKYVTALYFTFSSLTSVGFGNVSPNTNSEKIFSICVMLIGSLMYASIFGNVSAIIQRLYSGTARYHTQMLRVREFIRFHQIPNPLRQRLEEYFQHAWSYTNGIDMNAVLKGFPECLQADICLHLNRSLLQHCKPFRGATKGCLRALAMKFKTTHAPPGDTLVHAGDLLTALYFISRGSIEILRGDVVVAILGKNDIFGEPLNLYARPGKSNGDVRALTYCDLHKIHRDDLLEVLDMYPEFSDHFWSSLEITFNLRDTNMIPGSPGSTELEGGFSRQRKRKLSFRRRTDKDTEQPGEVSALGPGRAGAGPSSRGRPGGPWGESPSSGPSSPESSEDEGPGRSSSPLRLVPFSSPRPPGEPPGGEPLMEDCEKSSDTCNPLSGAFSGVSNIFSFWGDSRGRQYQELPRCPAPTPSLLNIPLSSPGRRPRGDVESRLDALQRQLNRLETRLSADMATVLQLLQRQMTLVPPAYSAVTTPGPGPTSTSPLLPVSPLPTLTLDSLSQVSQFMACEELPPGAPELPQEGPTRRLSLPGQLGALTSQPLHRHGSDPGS
row,Structure (SMILES),"hERG current change (%, negative = inhibition) at 10uM [%]"
1,Cc1c(NC(=S)NC(=O)C(c2ccccc2)c2ccccc2)cccc1C(=O)O,-3.41
2,CCOC(=O)CNC(=O)CSc1nnc(Cn2cnc3ccccc32)n1C,-0.389
3,CC(C)C(=O)Nc1nnc(SCC(=O)NC2CC2)s1,12.8
4,O=C(CSc1nc2ccccc2c(=O)n1-c1ccccc1Cl)Nc1cccc(S(=O)(=O)N2CCOCC2)c1,-6.76
5,Cc1ccc(NC(=O)CSc2ccc3nnc(CCNC(=O)c4ccccc4)n3n2)c(C)c1,-18
6,Cc1ccnc(NC(=O)c2ccc(Cl)c(NC(=O)C(C)Oc3ccccc3)c2)c1 (centres unmarked),1.41
7,Cc1ccc(OCCNC(=O)CNC(=O)c2ccc(C)cc2)cc1,9.37
8,Cc1nc2c(o1)CCc1ccccc1C2N1CCN(C)CC1.O=C([O-])/C=C\C(=O)[O-] (centres unmarked),12.4
9,CCc1noc(C)c1C(=O)OCC(=O)c1ccc(OC)c(OC)c1,-5.3
10,COc1ccc(F)cc1CN1CCN(C(=O)CCC(=O)Nc2nnc(C3CCCCC3)s2)CC1,-6.04
11,COc1ccc(CNC(=O)COC(=O)c2cc(-c3ccc(Cl)s3)nc3ccccc23)cc1,1.05
12,COc1cc(Br)c(-c2sc(Nc3ccccc3)n[n+]2-c2ccc(F)cc2)cc1OC.[Cl-],-37.1
13,Cc1ncc(CN2CCC(n3nccc3NC(=O)c3ccccc3)CC2)s1,-19
14,CCc1cc(C(=O)NNC(=O)CCN2CCN(c3ccccc3)CC2)sc1C,11.8
15,COc1ccc(NC(=O)CCc2nnc3ccc(N4CCC(C)CC4)nn23)cc1,-22.9
16,O=C(Nc1ccccc1Cl)N1CCN(c2ccc3nncn3n2)CC1,-23.2
17,O=C(O)/C=C/C(=O)Nc1ccc(OC(F)(F)F)cc1Br,15.7
18,CC(=NCC1CCCO1)c1c(O)n(C2CCCCC2)c(=O)[nH]c1=O (centres unmarked),-9.77
19,CCOC(=O)CC(=O)CSc1ccc2nnc(-c3ccc(F)cc3)n2n1,-23.4
20,Cc1ccc(OCCOc2ccc(Br)cc2)c([N+](=O)[O-])n1,-6.68
21,Cc1[nH]c(C)c(S(=O)(=O)N2CCN(c3cccc(C(F)(F)F)c3)CC2)c1C(=O)N1CCCCC1,-1.72
22,CCOC(=O)C1CCN(Cc2nc3ccc([N+](=O)[O-])cc3c(=O)n2-c2ccc(OC)cc2OC)CC1,-53.8
23,Cc1cc(N2CCOCC2)nc2ccc(NC(=O)CCC(=O)N3CCN(c4ccc(F)cc4)CC3)cc12,21
24,CC(C)COP(=O)(c1ccc(N(C)C)cc1)C(O)c1ccc(Br)cc1 (centres unmarked),8.63

row,Structure (SMILES),"hERG current change (%, negative = inhibition) at 10uM [%]"
1,CCOC(=O)C1(Cc2ccccc2)CCCN(C(=O)c2ccc(-n3ccnc3)cc2)C1 (centres unmarked),-58.4
2,Cc1ccc2nc(-c3cccc(-c4cccc(Cl)c4)c3)c(NCc3ccccc3)n2c1.O=C(O)C(F)(F)F,16.3
3,COC(=O)c1scc(C)c1-n1ccc(C(=O)C(=O)N(C)C)c1,5.31
4,CCOC(=O)Cc1nc2cc(Cl)ccc2o1,10.7
5,Cc1c(C(=O)NCCCN2CCOCC2)sc2nc(-c3ccc(F)cc3)cn12,-60.9
6,CCCCOc1nc2ccccc2nc1NS(=O)(=O)c1ccc(F)cc1,-5.01
7,COc1ccc(Cc2nc3c4c(ncn3n2)Oc2c(ccc3ccccc23)C4c2ccc(OC)c(OC)c2)cc1 (centres unmarked),14.7
8,Cc1ccc(NC(=O)CCN2CCC(C(N)=O)CC2)cc1,17.3
9,CC1=C(C(=O)Nc2ccccc2)C(c2ccco2)NC(=O)N1 (centres unmarked),14.5
10,COc1ccc(Cl)cc1S(=O)(=O)Oc1ccc(NC(C)=O)cc1,-51.7
11,CN1CCSc2ccc(C(=O)NCc3cccc(Br)c3)cc21,0.343
12,CN(CCCN1CCOCC1)C(=O)c1cc(COc2cccc(C(F)(F)F)c2)on1,-40.5
13,Cn1cc(CN2CCC(Oc3ccc(C(=O)N4CCCC4)cc3)CC2)cn1,9.86
14,CC(C)c1nc(SCC(=O)NCc2ccccc2)n[nH]1,2.8
15,COc1cc(/C=C(/NC(=O)c2ccccc2)C(=O)Nc2cccc(O)c2)c([N+](=O)[O-])cc1OC,0.394
16,O=C(CN(C(=O)CCC(=O)Nc1nccs1)c1ccc(F)cc1)NCc1ccc(F)cc1,16.8
17,COC(=O)c1ccccc1NC(=O)CC(NCc1ccccc1)C(=O)O (centres unmarked),-20.7
18,O=c1nc2ccccc2c2n1CC(CN1CCN(C(c3ccccc3)c3ccccc3)CC1)N2 (centres unmarked),-81.4
19,CN(CCCCCCCCC(=O)/C=N/O)Cc1ccccc1.Cl,-58.4
20,CCC(C)(C)c1ccc(OCC(=O)Nc2ccncc2)cc1,-16
21,N=c1c2c(-c3ccccc3)c(-c3ccccc3)n(Cc3ccco3)c2ncn1Cc1ccccc1,-69.3
22,Cc1cc(NC(=O)c2ccc(Cl)cc2)cc(C)c1OCC(=O)N1CCOCC1,-52.4
23,CC(=O)CCc1ccc(OCC(O)CNCCOc2ccc(C)cc2)cc1 (centres unmarked),-55.9
24,CC(C)c1ccc(S(=O)(=O)N2CCN(C(=O)c3ccc(N4CCCC4)c([N+](=O)[O-])c3)CC2)cc1,-55.1

row,Structure (SMILES),"hERG current change (%, negative = inhibition) at 10uM [%]"
1,Cc1cccc2[nH]c(CN(C)C(=O)CC3C(=O)NCCN3CC(C)(C)C)nc12 (centres unmarked),3.23
2,CCN(CC)C(=O)Cn1cc(S(=O)(=O)CC(=O)Nc2ccc3c(c2)OCCO3)c2ccccc21,-9.47
3,O=C(COC(=O)c1cnccn1)c1ccc(Cl)cc1,24.4
4,Cc1ccc(C2=NN(C(=O)c3ccccc3F)C(c3ccccc3F)C2)cc1 (centres unmarked),19
5,CCC(=O)N(CCc1ccc(OC)c(OC)c1)Cc1cc2ccc(C)cc2n2nnnc12,-76.8
6,Cc1cc(-c2ccccc2)nc(N2CCC(C(=O)NC(C)C)CC2)n1,4.06
7,COc1ccccc1NC(=O)N1CCN(c2cc(-c3ccccc3)nc3ncnn23)CC1,-68.3
8,COc1cc(O)c(C(CC(=O)N2CCOCC2)c2ccc3c(c2)OCO3)c(OC)c1 (centres unmarked),7.98
9,CCc1cc(=O)oc2c(C)c(OCC(=O)NCCCn3ccnc3)ccc12,-45.9
10,Cn1cc(CNCc2cnc3ccccn23)c(-c2ccc(Oc3ccccc3)cc2)n1,-50
11,CCNC(=S)N/N=C(\C)c1cccc([N+](=O)[O-])c1,-45.9
12,CCc1ccc(N=C2NC(=O)/C(=C/c3ccc(OCC(=O)O)cc3)S2)cc1,14.6
13,COc1ccc(CNC(=O)c2cccc(NC(=O)c3ccccc3)c2)cc1,-71.5
14,CC(=O)Nc1ccc(Nc2ncnc3c2cnn3-c2ccccc2)cc1,12.9
15,CCN(CC)CC(O)COC(c1ccccc1)c1ccccc1 (centres unmarked),-57.8
16,CCC(C)(C)c1ccc(OCCCC[n+]2ccc(C)cc2)c(C(C)(C)CC)c1.[Br-],-75.7
17,CC1(c2ccc(OC(F)F)cc2)NC(=O)N(CC(=O)Nc2ccc(OC(F)F)cc2)C1=O (centres unmarked),-94.9
18,COc1nc(-c2ccccc2)ccc1-c1noc(-c2cccnc2)n1,5.15
19,COC(=O)c1ccccc1NC(=O)COC(=O)CO/N=C(\C)c1ccc2c(c1)OCO2,21
20,CC(C)N1CCC(N2CCN(Cc3cccnc3)CC2CCO)CC1 (centres unmarked),20.3
21,CCCNC(=O)c1ccc(C)c(NC(=O)C2=C(C)OCCS2)c1,3.06
22,CC(=O)Nc1ccc(OCC(O)CN2CCN(c3ccc(Cl)cc3)CC2)cc1 (centres unmarked),-52.7
23,COc1cccc(-n2c(Cc3cc(=O)[nH]c(=O)[nH]3)nnc2SCC(=O)N2CCCCCC2)c1,0.34
24,CCOc1ccccc1N1CC(C(=O)Nc2cc(Cl)ccc2-n2cncn2)CC1=O (centres unmarked),-10.3

row,Structure (SMILES),"hERG current change (%, negative = inhibition) at 10uM [%]"
1,COc1cccc(NC(=S)N2CCC(NC(=O)c3ccco3)CC2)c1,-11
2,Fc1ccccc1CSc1ncnc2sc3c(c12)CCCC3,2.75
3,N/C(Cc1ccc([N+](=O)[O-])cc1)=N\OC(=O)c1ccc(Br)cc1,-41.5
4,CC1(C)O[C@H]2CC(=O)OC[C@]23[C@H]2CC[C@@]4(C)[C@H](c5ccoc5)OC(=O)[C@H]5O[C@]54[C@]2(C)[C@@H](O)C[C@@H]13,17.1
5,O=C(Nc1ccc(N2CCN(C(=O)c3ccc(Cl)cc3)CC2)cc1)c1ccc(Br)o1,-75.3
6,O=C(c1ccco1)c1cn(CC(=O)N2CCCCC2)c2ccccc12,-6.34
7,Cc1cc(NCc2ccccn2)nc2ccccc12,-15.4
8,O=C(Nc1ccc(N2CCOCC2)nc1)c1ccc(Cl)cc1,-11.5
9,CCN(CC)CCCNC(=O)CC1Oc2ccc(C)cc2NC1=O (centres unmarked),0.515
10,CC(CCc1ccccc1)NCC(O)c1ccc(O)c(C(N)=O)c1.Cl (centres unmarked),-30.6
11,O=[N+]([O-])c1ccccc1C1Nc2cccc3cccc(c23)N1,11.8
12,CCn1c(=O)c(C(=O)CC#N)c(N)n(Cc2ccccc2)c1=O,-4.73
13,O=C(CN1CCN(C(c2ccccc2)c2ccccc2)CC1)NC(=O)NCc1ccco1,-5.1
14,O=C(NCCc1c[nH]c2ccccc12)C1CCN(S(=O)(=O)c2ccc(F)cc2)CC1,-28.3
15,CC(C)Oc1ccc(S(=O)(=O)N2CCOCC2)cc1NC(=O)c1cc([N+](=O)[O-])ccc1N1CCOCC1,-45.7
16,O=C(CN(Cc1ccccc1)C(=O)c1ccco1)NCc1ccc(F)cc1,-31.6
17,COc1ccc(CN2CCN(c3ncnc4scc(-c5ccc(F)cc5)c34)CC2)cc1,-65.8
18,CCCC1(CCC)C(=O)NC(=NCCc2ccc(OC)c(OC)c2)NC1=O,13.4
19,O=c1cc(CN2CCN(S(=O)(=O)c3ccc4ccccc4c3)CC2)nc2sccn12,-25.2
20,COc1cccc(OC)c1C(=O)OCC(=O)N(C)c1ccccc1,7.96
21,COc1ccc(C2C(C#N)=C(N)Oc3c2c(-c2ccccc2)nn3-c2ccccc2)c(OC)c1OC (centres unmarked),-1.15
22,O=C(NCCCNC(=O)c1ccc(F)cc1)c1ccc(F)cc1,7.81
23,CCNC(=S)N(CCc1cccc(C)c1)Cc1cc2cc(OC)c(OC)cc2[nH]c1=O,-22.4
